# Measurements: ChEMBL document CHEMBL1961873, “Compounds: GSK PKIS; Assays: Nanosyn kinase panel” (2012)
# How the values were obtained:
# [1] = biological target: Sphingosine kinase 1 (Homo sapiens) (UniProt Q9NYA1); conditions: at 1 µM;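 note: mean SPHK1 inhibition value reported from the GSK PKIS kinase panel screen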
# [2] = biological target: T1, Sphingosine kinase 2 (Homo sapiens) (UniProt Q9NRA0); conditions: at 0.1 µM
# T1 sequence (whole entry): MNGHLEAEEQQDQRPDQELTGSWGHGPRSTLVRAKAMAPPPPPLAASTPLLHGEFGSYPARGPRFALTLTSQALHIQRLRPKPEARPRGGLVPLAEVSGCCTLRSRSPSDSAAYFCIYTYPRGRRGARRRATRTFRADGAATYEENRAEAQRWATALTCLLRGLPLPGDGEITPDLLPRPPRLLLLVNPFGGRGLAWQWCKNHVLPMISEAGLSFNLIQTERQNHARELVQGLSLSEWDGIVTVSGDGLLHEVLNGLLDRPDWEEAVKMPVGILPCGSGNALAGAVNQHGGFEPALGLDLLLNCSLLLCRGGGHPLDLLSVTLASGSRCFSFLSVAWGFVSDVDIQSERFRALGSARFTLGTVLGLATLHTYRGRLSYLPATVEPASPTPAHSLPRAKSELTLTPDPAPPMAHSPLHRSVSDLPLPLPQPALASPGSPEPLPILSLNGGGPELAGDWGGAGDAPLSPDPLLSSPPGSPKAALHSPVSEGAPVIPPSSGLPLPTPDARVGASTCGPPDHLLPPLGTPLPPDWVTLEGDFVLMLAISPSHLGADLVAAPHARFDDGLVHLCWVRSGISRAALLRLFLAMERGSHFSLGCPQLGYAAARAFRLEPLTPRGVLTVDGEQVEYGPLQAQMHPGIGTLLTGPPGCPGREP
# [3] = biological target: T1, Sphingosine kinase 2 (Homo sapiens); conditions: at 1 µM
# [4] = biological target: Casein kinase II subunit alpha (Homo sapiens) (UniProt P68400); conditions: at 0.1 µM
# [5] = biological target: Casein kinase II subunit alpha (Homo sapiens) (UniProt P68400); conditions: at 1 µM
# [6] = biological target: T2, Inhibitor of nuclear factor kappa-B kinase subunit alpha (Homo sapiens) (UniProt O15111); conditions: at 0.1 µM
# T2 sequence (whole entry): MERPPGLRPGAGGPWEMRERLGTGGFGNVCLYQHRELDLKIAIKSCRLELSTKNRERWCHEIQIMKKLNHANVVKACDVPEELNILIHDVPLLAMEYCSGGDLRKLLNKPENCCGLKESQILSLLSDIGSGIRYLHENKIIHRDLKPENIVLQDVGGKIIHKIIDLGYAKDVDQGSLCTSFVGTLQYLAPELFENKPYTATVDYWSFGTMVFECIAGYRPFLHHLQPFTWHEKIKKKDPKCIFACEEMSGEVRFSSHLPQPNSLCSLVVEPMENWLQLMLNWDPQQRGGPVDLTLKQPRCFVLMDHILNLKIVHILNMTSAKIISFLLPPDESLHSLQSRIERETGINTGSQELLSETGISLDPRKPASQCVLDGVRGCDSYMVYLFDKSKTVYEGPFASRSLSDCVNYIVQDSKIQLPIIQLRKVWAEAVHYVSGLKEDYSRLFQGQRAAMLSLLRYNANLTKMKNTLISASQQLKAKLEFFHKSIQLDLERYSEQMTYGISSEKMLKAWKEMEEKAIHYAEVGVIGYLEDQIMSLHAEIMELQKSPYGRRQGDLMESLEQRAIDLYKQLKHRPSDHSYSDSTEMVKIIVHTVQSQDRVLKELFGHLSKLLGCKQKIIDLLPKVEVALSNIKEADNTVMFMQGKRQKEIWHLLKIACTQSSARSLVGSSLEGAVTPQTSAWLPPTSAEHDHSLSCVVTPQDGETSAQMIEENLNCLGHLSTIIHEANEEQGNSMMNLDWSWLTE
# [7] = biological target: T2, Inhibitor of nuclear factor kappa-B kinase subunit alpha (Homo sapiens); conditions: at 1 µM
# [8] = biological target: T3, Inhibitor of nuclear factor kappa-B kinase subunit beta (Homo sapiens) (UniProt O14920); conditions: at 0.1 µM
# T3 sequence (whole entry): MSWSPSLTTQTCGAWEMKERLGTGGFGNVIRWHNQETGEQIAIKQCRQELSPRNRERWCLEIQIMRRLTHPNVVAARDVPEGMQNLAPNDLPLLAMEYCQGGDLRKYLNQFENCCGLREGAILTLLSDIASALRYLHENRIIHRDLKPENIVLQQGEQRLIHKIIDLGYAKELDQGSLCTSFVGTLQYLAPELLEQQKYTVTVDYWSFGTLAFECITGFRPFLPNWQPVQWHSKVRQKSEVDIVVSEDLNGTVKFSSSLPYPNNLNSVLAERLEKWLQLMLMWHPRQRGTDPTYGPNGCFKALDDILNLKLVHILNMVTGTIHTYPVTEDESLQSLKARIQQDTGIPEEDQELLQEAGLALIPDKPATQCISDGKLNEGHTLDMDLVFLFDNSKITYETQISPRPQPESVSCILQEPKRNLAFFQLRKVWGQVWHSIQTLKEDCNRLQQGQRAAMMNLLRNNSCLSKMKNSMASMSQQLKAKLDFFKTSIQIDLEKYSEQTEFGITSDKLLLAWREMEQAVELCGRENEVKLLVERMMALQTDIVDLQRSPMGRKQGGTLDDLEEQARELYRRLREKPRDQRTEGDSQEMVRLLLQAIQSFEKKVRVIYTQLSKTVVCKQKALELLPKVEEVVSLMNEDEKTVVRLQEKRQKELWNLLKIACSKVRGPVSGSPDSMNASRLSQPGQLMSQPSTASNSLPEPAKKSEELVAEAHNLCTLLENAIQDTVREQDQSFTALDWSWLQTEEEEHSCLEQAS
# [9] = biological target: T3, Inhibitor of nuclear factor kappa-B kinase subunit beta (Homo sapiens); conditions: at 1 µM
# [10] = biological target: T4, Inhibitor of nuclear factor kappa-B kinase subunit epsilon (Homo sapiens) (UniProt Q14164); conditions: at 0.1 µM
# T4 sequence (whole entry): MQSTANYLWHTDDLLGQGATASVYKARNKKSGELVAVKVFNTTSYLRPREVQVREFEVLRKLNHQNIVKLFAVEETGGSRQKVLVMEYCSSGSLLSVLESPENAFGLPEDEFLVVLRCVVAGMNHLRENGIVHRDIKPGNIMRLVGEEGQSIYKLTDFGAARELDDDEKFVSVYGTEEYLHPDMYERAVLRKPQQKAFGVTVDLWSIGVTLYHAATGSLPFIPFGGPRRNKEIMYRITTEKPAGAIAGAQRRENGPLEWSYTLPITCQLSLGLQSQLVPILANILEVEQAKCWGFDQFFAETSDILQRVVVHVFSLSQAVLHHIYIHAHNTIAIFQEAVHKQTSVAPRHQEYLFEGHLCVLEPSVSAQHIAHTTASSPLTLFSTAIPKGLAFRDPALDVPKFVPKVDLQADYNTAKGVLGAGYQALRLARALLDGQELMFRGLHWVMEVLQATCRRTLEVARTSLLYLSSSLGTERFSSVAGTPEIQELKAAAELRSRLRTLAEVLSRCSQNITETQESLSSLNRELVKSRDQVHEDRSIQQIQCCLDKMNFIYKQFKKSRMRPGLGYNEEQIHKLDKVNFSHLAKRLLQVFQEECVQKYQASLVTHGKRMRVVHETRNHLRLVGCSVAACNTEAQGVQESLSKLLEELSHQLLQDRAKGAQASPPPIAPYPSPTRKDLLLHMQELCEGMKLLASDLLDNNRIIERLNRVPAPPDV
# [11] = biological target: T4, Inhibitor of nuclear factor kappa-B kinase subunit epsilon (Homo sapiens); conditions: at 1 µM
# [12] = biological target: T5, Serine/threonine-protein kinase Nek1 (Homo sapiens) (UniProt Q96PY6); conditions: at 0.1 µM
# T5 sequence (whole entry): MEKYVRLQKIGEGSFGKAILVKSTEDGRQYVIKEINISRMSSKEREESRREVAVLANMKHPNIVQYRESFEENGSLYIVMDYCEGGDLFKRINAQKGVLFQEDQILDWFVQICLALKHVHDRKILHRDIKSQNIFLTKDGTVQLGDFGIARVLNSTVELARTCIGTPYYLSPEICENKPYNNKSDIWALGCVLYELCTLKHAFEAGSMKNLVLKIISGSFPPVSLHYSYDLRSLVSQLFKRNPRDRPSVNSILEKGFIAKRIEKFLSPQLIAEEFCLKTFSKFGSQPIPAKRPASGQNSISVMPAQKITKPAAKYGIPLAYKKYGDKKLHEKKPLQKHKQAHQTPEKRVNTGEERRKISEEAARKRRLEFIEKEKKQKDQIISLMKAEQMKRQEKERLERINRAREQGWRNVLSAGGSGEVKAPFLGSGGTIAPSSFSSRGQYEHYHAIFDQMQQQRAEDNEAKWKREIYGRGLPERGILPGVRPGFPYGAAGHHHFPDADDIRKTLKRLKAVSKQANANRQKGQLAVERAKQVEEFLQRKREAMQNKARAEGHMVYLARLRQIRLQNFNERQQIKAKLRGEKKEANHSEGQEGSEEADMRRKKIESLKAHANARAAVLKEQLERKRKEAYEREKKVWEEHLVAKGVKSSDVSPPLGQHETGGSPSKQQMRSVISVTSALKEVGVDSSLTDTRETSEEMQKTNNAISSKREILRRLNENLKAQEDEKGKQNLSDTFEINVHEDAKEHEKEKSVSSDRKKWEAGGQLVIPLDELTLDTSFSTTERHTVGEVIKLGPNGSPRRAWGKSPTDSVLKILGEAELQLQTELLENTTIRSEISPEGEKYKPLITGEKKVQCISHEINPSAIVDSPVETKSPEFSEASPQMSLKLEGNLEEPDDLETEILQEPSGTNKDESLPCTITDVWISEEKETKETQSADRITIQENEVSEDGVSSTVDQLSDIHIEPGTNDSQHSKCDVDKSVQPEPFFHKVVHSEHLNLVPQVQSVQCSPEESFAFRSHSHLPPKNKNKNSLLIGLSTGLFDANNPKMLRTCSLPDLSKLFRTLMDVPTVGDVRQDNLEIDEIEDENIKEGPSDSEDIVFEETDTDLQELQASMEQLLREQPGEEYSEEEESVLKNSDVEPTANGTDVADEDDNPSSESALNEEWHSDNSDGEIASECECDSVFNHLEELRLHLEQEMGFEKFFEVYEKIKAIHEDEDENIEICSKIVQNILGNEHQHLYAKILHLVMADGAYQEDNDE
# [13] = biological target: T5, Serine/threonine-protein kinase Nek1 (Homo sapiens); conditions: at 1 µM
# [14] = biological target: T6, Serine/threonine-protein kinase Nek2 (Homo sapiens) (UniProt P51955); conditions: at 0.1 µM
# T6 sequence (whole entry): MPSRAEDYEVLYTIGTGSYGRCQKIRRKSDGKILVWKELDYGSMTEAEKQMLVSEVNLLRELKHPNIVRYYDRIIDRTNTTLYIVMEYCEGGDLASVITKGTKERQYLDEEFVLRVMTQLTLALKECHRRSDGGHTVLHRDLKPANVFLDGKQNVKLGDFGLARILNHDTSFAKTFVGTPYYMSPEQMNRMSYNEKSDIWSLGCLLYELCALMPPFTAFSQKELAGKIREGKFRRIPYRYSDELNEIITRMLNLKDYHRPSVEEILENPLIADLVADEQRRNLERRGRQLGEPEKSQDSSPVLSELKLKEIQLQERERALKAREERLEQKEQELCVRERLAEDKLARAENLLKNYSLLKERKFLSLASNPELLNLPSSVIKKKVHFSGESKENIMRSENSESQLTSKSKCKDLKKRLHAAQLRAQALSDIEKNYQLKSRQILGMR
# [15] = biological target: T6, Serine/threonine-protein kinase Nek2 (Homo sapiens); conditions: at 1 µM
# [16] = biological target: Serine/threonine-protein kinase Nek6 (Homo sapiens) (UniProt Q9HC98); conditions: at 0.1 µM
# [17] = biological target: Serine/threonine-protein kinase Nek6 (Homo sapiens) (UniProt Q9HC98); conditions: at 1 µM
# [18] = biological target: Serine/threonine-protein kinase Nek7 (Homo sapiens) (UniProt Q8TDX7); conditions: at 0.1 µM
# [19] = biological target: Serine/threonine-protein kinase Nek7 (Homo sapiens) (UniProt Q8TDX7); conditions: at 1 µM
# [20] = biological target: T7, Serine/threonine-protein kinase Nek9 (Homo sapiens) (UniProt Q8TD19); conditions: at 0.1 µM;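 note: reported value is the mean percent inhibition of NEK9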
# T7 sequence (whole entry): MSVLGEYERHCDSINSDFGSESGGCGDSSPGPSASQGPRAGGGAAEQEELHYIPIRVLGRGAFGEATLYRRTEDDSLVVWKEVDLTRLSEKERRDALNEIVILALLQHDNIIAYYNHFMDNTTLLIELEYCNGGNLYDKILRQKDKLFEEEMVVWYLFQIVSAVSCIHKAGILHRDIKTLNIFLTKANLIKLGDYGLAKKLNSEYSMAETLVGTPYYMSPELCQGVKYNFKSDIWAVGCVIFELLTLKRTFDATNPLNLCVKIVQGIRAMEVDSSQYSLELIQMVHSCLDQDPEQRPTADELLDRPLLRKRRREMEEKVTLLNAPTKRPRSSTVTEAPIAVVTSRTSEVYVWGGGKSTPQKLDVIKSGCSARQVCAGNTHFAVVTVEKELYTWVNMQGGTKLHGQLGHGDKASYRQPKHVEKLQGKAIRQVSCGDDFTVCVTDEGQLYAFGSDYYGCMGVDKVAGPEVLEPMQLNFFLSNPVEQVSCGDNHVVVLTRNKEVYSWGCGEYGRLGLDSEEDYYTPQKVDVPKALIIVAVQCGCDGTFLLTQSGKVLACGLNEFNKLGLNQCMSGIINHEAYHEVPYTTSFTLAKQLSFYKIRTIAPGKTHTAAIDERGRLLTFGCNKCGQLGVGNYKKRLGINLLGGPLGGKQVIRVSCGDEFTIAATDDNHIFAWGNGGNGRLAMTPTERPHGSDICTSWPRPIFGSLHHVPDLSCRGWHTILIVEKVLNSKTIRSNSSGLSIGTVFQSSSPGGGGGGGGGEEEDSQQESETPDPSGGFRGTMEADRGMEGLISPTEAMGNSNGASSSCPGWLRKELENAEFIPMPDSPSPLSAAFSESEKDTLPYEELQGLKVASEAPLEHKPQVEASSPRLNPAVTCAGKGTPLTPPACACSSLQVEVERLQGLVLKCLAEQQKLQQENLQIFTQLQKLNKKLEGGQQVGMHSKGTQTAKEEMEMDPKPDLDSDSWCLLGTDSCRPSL
# Casein kinase II subunit alpha (Homo sapiens), sequence (P68400 whole entry, looked up): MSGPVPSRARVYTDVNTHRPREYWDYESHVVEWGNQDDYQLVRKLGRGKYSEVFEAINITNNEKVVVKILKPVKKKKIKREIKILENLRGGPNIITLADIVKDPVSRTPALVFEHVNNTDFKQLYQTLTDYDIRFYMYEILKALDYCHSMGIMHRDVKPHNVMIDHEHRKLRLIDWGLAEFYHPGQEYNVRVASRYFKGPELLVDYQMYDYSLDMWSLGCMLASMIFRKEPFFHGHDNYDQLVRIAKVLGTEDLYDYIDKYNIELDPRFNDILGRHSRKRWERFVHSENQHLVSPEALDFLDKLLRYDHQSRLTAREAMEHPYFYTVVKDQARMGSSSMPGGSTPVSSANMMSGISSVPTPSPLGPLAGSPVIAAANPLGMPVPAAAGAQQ
# Serine/threonine-protein kinase Nek6 (Homo sapiens), sequence (Q9HC98 whole entry): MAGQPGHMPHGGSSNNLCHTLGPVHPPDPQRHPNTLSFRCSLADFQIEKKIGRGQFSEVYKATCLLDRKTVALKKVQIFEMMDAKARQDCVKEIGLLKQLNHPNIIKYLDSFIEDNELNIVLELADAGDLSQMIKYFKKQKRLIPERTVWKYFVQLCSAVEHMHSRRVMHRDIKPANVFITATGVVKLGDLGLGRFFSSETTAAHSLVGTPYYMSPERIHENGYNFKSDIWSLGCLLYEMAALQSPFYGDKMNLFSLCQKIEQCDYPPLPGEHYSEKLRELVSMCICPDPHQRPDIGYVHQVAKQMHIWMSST
# Serine/threonine-protein kinase Nek7 (Homo sapiens), sequence (Q8TDX7 whole entry, looked up): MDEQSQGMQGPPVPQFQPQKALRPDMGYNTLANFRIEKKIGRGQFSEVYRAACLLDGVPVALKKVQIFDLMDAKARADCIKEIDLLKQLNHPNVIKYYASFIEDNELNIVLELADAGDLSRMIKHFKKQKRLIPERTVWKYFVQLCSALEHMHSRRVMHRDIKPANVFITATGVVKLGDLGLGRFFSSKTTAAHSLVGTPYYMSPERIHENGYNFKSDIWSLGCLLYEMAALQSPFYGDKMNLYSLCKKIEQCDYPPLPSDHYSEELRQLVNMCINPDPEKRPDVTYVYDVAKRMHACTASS
# Sphingosine kinase 1 (Homo sapiens), sequence (Q9NYA1 whole entry): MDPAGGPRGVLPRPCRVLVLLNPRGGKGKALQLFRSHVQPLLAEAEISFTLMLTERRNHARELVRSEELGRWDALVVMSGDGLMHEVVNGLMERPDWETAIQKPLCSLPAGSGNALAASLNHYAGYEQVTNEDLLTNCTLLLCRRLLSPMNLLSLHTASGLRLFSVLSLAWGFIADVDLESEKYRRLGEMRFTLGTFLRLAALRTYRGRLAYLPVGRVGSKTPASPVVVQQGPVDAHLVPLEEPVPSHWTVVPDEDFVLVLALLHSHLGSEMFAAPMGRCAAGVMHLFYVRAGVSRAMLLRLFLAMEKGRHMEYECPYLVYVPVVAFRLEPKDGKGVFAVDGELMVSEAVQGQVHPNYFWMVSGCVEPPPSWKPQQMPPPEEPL
smiles,measurement,setting,value
O=C1NC(=O)C(c2cccc(Cl)c2)=C1Nc1ccc(O)c(Cl)c1,inhibition,[1],-1.72%
same,inhibition,[2],-1.48%
same,inhibition,[3],-0.07%
same,inhibition,[4],-2.69%
same,inhibition,[5],-1.28%
same,inhibition,[6],0.7%
same,inhibition,[7],0.73%
same,inhibition,[8],-0.95%
same,inhibition,[9],-3.39%
same,inhibition,[10],-0.3%
same,inhibition,[11],0.33%
same,inhibition,[12],0.25%
same,inhibition,[13],0.17%
same,inhibition,[14],1.39%
same,inhibition,[15],1.51%
same,inhibition,[16],-0.33%
same,inhibition,[17],-3.08%
same,inhibition,[18],1.78%
same,inhibition,[19],1.51%
same,inhibition,[20],1.58%
